In the supplement of paper PMC10515830:
Where a name gives a salt, the structure may show the parent alone.

Tests used:
Settings in all cases: 10 µM; exposure time 6 h
[1] = system: Danio rerio larvae (5 dpf); experiment: difference in excitability vs DMSO (percentage points); higher = more excitable than DMSO
Procedure, shortened: (§1)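 In 96-well plates, 48 wild-type zebrafish larvae aged 5 dpf per compound received 100 µL egg water with library compound at 10 µM final for 6 h. Three hours into this, a 3-h programme of moving lines and 100 ms, 400Hz tones ran at 28.5 ℃ while plates were photographed every 6 s. Z-LaP Tracker scored the behaviours, and each is given as the compound mean minus the vehicle control mean in percentage points.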

[2] = system: Danio rerio larvae (5 dpf); experiment: difference in startle response vs DMSO (percentage points); higher = stronger startle than DMSO
Procedure, shortened: as §1

[3] = system: Danio rerio larvae (5 dpf); experiment: difference in activity during first hour vs DMSO (percentage points); higher = more activity than DMSO
Procedure, shortened: as §1

[4] = system: Danio rerio larvae (5 dpf); experiment: difference in habituation to acoustic stimuli vs DMSO (percentage points); higher = more habituation than DMSO
Procedure, shortened: as §1

[5] = system: Danio rerio larvae (5 dpf); experiment: difference in combined optomotor response to red, green and blue moving lines vs DMSO (percentage points); higher = stronger optomotor response than DMSO
Procedure, shortened: as §1

Structure (SMILES)	difference in excitability [1]	difference in startle response [2]	difference in activity during first hour [3]	difference in habituation to acoustic stimuli [4]	difference [5]
O=P1(NCCCl)OCCCN1CCCl (stereo not given) [Ifosfamide]	10	-6.24	-5.39	2.26	2.77
COc1cc([C@@H]2c3cc4c(cc3[C@H](O)[C@H]3COC(=O)[C@H]23)OCO4)cc(OC)c1OC [Podophyllotoxin]	12.7	-7.15	-1.85	2.01	7.28
N.N.[Cl][Pt][Cl] [Cisplatin]	-2.35	-10	-16.8	-5.63	-0.233
CC1=C[C@]23C(=O)[C@@H](C=C(CO)[C@@H](O)[C@]2(O)[C@H]1O)[C@H]1[C@@H](C[C@H]3C)C1(C)C [Ingenol]	8.75	2.54	-2.63	4.35	-0.622
O=P1(N(CCCl)CCCl)NCCCO1 (stereo not given) [Cyclophosphamide (hydrate)]	-1.55	-0.479	2.35	-0.439	2.91
CC(=O)O[C@H]1C[C@@H]2CC[C@@H]3[C@H](CC[C@@]4(C)[C@H]3C[C@H]([N+]3(C)CCCCC3)[C@@H]4OC(C)=O)[C@@]2(C)C[C@@H]1[N+]1(C)CCCCC1 [Pancuronium (bromide hydrate)]	15.9	4.02	-3.48	-0.432	5.41
N[C@@H](Cc1ccc(N(CCCl)CCCl)cc1)C(=O)O [Melphalan]	10.9	1.5	-4.46	-1.58	7.41
CCN(C(C)=O)c1cccc(-c2ccnc3c(C#N)cnn23)c1 [Zaleplon]	-3.98	-8.07	5.81	-1.42	-10.8
C[N@+]1(CC2CC2)CC[C@]23c4c5ccc(O)c4O[C@H]2C(=O)CC[C@@]3(O)[C@H]1C5 [Methylnaltrexone (bromide)]	3.91	-0.955	8.76	7.78	-7.48
C=C1C[C@@H]2[C@H](CC[C@]3(C)C(=O)CC[C@@H]23)[C@@]2(C)C=CC(=O)C=C12 [Exemestane]	14.1	0.844	-8.29	-0.126	3.59
CC(NC(C)(C)C)C(=O)c1cccc(Cl)c1 (stereo not given) [Bupropion (hydrochloride)]	-1.99	-4.01	-3.52	2.84	-2.98
C[N+]1(C)CCCC(OC(=O)C(O)(c2ccccc2)c2ccccc2)C1 (stereo not given) [Mepenzolate (bromide)]	0.196	-4.42	2.16	-0.492	-1.25
C#CCN(C)[C@H](C)Cc1ccccc1 [R-(-)-Deprenyl (hydrochloride)]	-5.66	-0.482	-5.84	6.14	1.17
CC[C@@H](C(N)=O)N1CCCC1=O [Levetiracetam]	1.51	0.691	2.97	4.14	4.89
O=C(O[C@H]1C[C@H]2CC[C@@H](C1)[N+]21CCCC1)C(O)(c1ccccc1)c1ccccc1 [Trospium (chloride)]	-11.2	-0.27	1.73	-0.832	-4.92
COc1cc2c(cc1OC)C1CC(=O)C(CC(C)C)CN1CC2 (stereo not given) [Tetrabenazine]	25.1	3.39	9.5	-2.68	-3.98
C[C@H](N)[C@H](O)c1ccc(O)c(O)c1 [Levonordefrin]	2.43	-2.28	3.36	-5.57	-0.226
CC(C)C[C@H]1C(=O)N2CCC[C@H]2[C@]2(O)O[C@](NC(=O)[C@@H]3C=C4c5cccc6[nH]c(Br)c(c56)C[C@H]4N(C)C3)(C(C)C)C(=O)N12 [Bromocriptine (mesylate)]	22.1	-1.2	30.9	-9.36	-3.6
CN1C[C@H](C(=O)N[C@]2(C)O[C@@]3(O)[C@@H]4CCCN4C(=O)[C@H](Cc4ccccc4)N3C2=O)C[C@@H]2c3cccc4[nH]cc(c34)C[C@H]21 [Dihydroergotamine (mesylate)]	16.4	11.9	-6.95	-1.86	2.36
CC(C)N(CCC(C(N)=O)(c1ccccc1)c1ccccn1)C(C)C (stereo not given) [Disopyramide]	5.49	-1.52	13.6	4.14	9.12
Nc1ccncc1 [4-Aminopyridine]	5.12	6.44	9.5	-2.32	10.7
CC(C)C[C@H]1C(=O)N2CCC[C@H]2[C@]2(O)O[C@](NC(=O)[C@@H]3C[C@@H]4c5cccc6[nH]cc(c56)C[C@H]4N(C)C3)(C(C)C)C(=O)N12.CC(C)[C@@]1(NC(=O)[C@@H]2C[C@@H]3c4cccc5[nH]cc(c45)C[C@H]3N(C)C2)O[C@@]2(O)[C@@H]3CCCN3C(=O)[C@H](Cc3ccccc3)N2C1=O.CC(C)[C@H]1C(=O)N2CCC[C@H]2[C@]2(O)O[C@](NC(=O)[C@@H]3C[C@@H]4c5cccc6[nH]cc(c56)C[C@H]4N(C)C3)(C(C)C)C(=O)N12.CCC(C)[C@H]1C(=O)N2CCC[C@H]2[C@]2(O)O[C@](NC(=O)[C@@H]3C[C@@H]4c5cccc6[nH]cc(c56)C[C@H]4N(C)C3)(C(C)C)C(=O)N12 [Ergoloid (mesylates)]	8.62	4.7	-1.3	2.76	-3.42
NCC1(CC(=O)O)CCCCC1 [Gabapentin]	-1.43	8.77	13.9	2.43	6.89
Cc1cccc([C@H](C)c2c[nH]cn2)c1C [Dexmedetomidine (hydrochloride)]	3.34	6.43	-24.1	-7.14	-16.9
CC(N)Cc1ccc(O)cc1 (stereo not given) [4-hydroxy Amphetamine (hydrochloride)]	2.21	-1.49	5.37	0.612	-2.78
O=C1CC[C@@]2(O)[C@H]3Cc4ccc(O)c5c4[C@@]2(CCN3CC2CC2)[C@H]1O5 [Naltrexone (hydrochloride)]	12.7	5.18	13.3	2.13	7.87

Structure (SMILES)	difference in excitability [1]	difference in startle response [2]	difference in activity during first hour [3]	difference in habituation to acoustic stimuli [4]	difference [5]
O=C(O)CCCc1ccc(N(CCCl)CCCl)cc1 [Chlorambucil]	12.6	1.74	5.75	-1.6	-10.5
NCC(CC(=O)O)c1ccc(Cl)cc1 (racemic) [(±)-Baclofen]	-0.88	5.35	13.9	-0.192	6.84
COc1cc2c(c(OC)c1OC)-c1ccc(OC)c(=O)cc1[C@@H](NC(C)=O)CC2 [Colchicine]	-4.48	-0.112	1.93	2.9	4.29
O=c1[nH]c2ccccc2n1C1CCN(CCCC(c2ccc(F)cc2)c2ccc(F)cc2)CC1 [Pimozide]	-5.57	7.75	-5.44	-11	-13.5
O=C(O[C@H]1C[N+]2(CCCOc3ccccc3)CCC1CC2)C(O)(c1cccs1)c1cccs1 [Aclidinium (bromide)]	-0.582	-8.56	-5.04	-1.38	-3.58
COc1ccc2c(c1)[C@]13CCCC[C@@H]1[C@H](C2)N(C)CC3 [Dextromethorphan (hydrobromide hydrate)]	18.6	1.65	-16	-4.55	-8.83
ClC1C(Cl)C(Cl)C(Cl)C(Cl)C1Cl (stereo not given) [γ-Lindane]	7.5	11.9	1.64	-7.56	-16.7
CC(O)(CS(=O)(=O)c1ccc(F)cc1)C(=O)Nc1ccc(C#N)c(C(F)(F)F)c1 (stereo not given) [Bicalutamide]	-0.599	4.36	0.23	6.4	9.87
CN(C)C(=O)Oc1cccc([N+](C)(C)C)c1 [Neostigmine (methyl sulfate)]	-10.3	0.754	11.2	5.23	17
C=CCN1C[C@H](C(=O)N(CCCN(C)C)C(=O)NCC)C[C@@H]2c3cccc4[nH]cc(c34)C[C@H]21 [Cabergoline]	13.2	-8.8	-4.41	5.57	-3.78
CCOC(=O)CC(SP(=S)(OC)OC)C(=O)OCC (stereo not given) [Malathion]	21.4	5.73	-5.37	1.62	14.9
CCOC(=O)c1cncn1[C@H](C)c1ccccc1 [Etomidate]	-7.08	15.9	-22.2	-6.98	-19.2
C=CCN1CC[C@]23c4c5ccc(O)c4O[C@H]2C(=O)CC[C@@]3(O)[C@H]1C5 [Naloxone (hydrochloride)]	12.1	-4.15	1.81	1.98	9.16
CN1[C@@H]2C[C@@H](OC(=O)[C@H](CO)c3ccccc3)C[C@H]1[C@@H]1O[C@@H]12 [Scopolamine (hydrobromide)]	4.44	2.53	-2.69	-4.87	2.89
CCN(C)C(=O)Oc1cccc([C@H](C)N(C)C)c1 [Rivastigmine (tartrate)]	0.964	4.99	-2.5	-3.03	5.01
N[C@@H]1C[C@H]1c1ccccc1 [Tranylcypromine (hydrochloride)]	-4.31	-7.1	-15.2	-1.86	1.86
CN1[C@@H]2CC[C@H]1C[C@@H](OC(=O)C(CO)c1ccccc1)C2 (stereo not given in full) [Atropine]	-7.7	-5.16	-10.3	-0.323	-1.56
C[C@]12CC[C@H](O)CC1=CC[C@@H]1[C@@H]2CC[C@]2(C)C(=O)CC[C@@H]12 [Dehydroepiandrosterone]	19	-2.18	-15.8	1.51	6.05
C[N+]1(C)[C@@H]2C[C@@H](OC(=O)[C@H](CO)c3ccccc3)C[C@H]1[C@@H]1O[C@@H]12 [Methylscopolamine (bromide)]	-2.02	0.0162	-10	-2.49	0.657
Cn1c(CCCC(=O)O)nc2cc(N(CCCl)CCCl)ccc21 [Bendamustine (hydrochloride)]	1.71	-1.73	2	-3.41	-1.37
O=[N+]([O-])O[C@H]1CO[C@H]2[C@@H]1OC[C@H]2O[N+](=O)[O-] [Isosorbide Dinitrate]	5.95	10.4	2.6	1.13	5
Nc1ncnc2c1ncn2CCOCP(=O)(O)O [Adefovir]	-0.414	3.47	19.5	-0.786	6.79
COc1ccc(C(CN(C)C)C2(O)CCCCC2)cc1 (stereo not given) [Venlafaxine (hydrochloride)]	16.6	-10.3	-21.1	-5.65	-7.48
C=CCN1CC[C@]23c4c5ccc(O)c4O[C@H]2[C@@H](OCCOCCOCCOCCOCCOCCOCCOC)CC[C@@]3(O)[C@H]1C5 [Naloxegol (oxalate)]	3.05	1.93	7.65	5.19	-4.82
CN(C)C(=O)Oc1ccc[n+](C)c1 [Pyridostigmine (bromide)]	-1.66	-2.73	-1.82	4.7	2.09
